# Assay results from ChEMBL document CHEMBL4303122, “Identification of potential treatments for COVID-19 through artificial intelligence-enabled phenomic analysis of human cells infected with SARS-CoV-2” (2020).
# In all, about 1,600 compounds were measured (“Hit score”: median about 0.13, highest 2% from about 0.46 on). The list comes from a sample in which the highest values are over-represented; it also holds similar structures and randomly drawn compounds. *1 amine or outer side, *2 acyl side, *3 side chain or, on linkers, in order; H or OH if unused. Where a SMILES comes first, the peptide text is derived from it. Bridges are numbered along the chain shown (N, C = ends). [ ]: non-standard residue; d: D form. The star is where a group is joined. pTerphenylCO(4''-OnC5H11) = CCCCCOc1ccc(-c2ccc(-c3ccc(C(=O)*)cc3)cc2)cc1; Orn(4R-OH,5R-OH) = O=C([C@H](C[C@@H](O)[C@@H](O)N[*:3])N[*:1])[*:2]; hTyr(3S-OH,4S-OH) = N[C@H](C(=O)O)[C@H](O)[C@@H](O)c1ccc(O)cc1; Pro(3S-OH,4S-Me) = C[C@H]1CN[C@H](C(=O)O)[C@H]1O; Hyp = O=C(O)[C@@H]1C[C@@H](O)CN1
# Test system: SARS-CoV-2
# Assay: Antiviral activity against SARS-CoV-2 (USA-WA1/2020 strain) measured by imaging in HRCE cells at MOI 0.4 after 96 hrs (reported as hit score from 0-1 for on-disease vs off-disease activity: scores >0.6 considered hits)
# Format: functional, Homo sapiens
row,SMILES,Hit score
1,CC[C@]12CCCN3CCc4c(n(c5ccccc45)C(=O)C1)[C@@H]32 [VINBURNINE],0.1621
2,C=CC(=O)Nc1cccc(Oc2nc(Nc3ccc(N4CCN(C)CC4)cc3)nc3ccsc23)c1 [OLMUTINIB],0.2407
3,CC[C@H]1[C@@H](O)[C@@H]2[C@H](CC[C@]3(C)[C@@H]([C@H](C)CCC(=O)O)CC[C@@H]23)[C@@]2(C)CC[C@@H](O)C[C@@H]12 [OBETICHOLIC ACID],0.5073
4,O=C(O)c1ccc(NC(=O)[C@H](Cc2ccc(O)cc2)NC(=O)c2ccccc2)cc1 [BENTIROMIDE],0.2686
5,CCCCc1oc2ccc(NS(C)(=O)=O)cc2c1C(=O)c1ccc(OCCCN(CCCC)CCCC)cc1 [DRONEDARONE],0.03796
6,O=C(O)[C@@H]1CCCN1 [PROLINE],0.14
7,CCN(CC)C(=O)Nc1ccc(OCC(O)CNC(C)(C)C)c(C(C)=O)c1 (configuration not stated) [CELIPROLOL],0.5089
8,CC(C)CN(C[C@@H](O)[C@H](Cc1ccccc1)NC(=O)O[C@H]1CO[C@H]2OCC[C@H]21)S(=O)(=O)c1ccc(N)cc1,0.38
9,C[C@H]1C[C@@H]2[C@H]([C@@H](O)C[C@@]3(C)[C@H]2CC[C@]3(O)C(=O)CO)[C@@]2(C)C=CC(=O)C=C12 [METHYLPREDNISOLONE],0.1629
10,OC(CCN1CCCC1)(c1ccccc1)C1CCCCC1 (configuration not stated) [PROCYCLIDINE],0.2175
11,O=C(C[S+]([O-])Cc1ccco1)NC/C=C\COc1cc(CN2CCCCC2)ccn1 (configuration not stated) [LAFUTIDINE],0.2245
12,C[C@]12CC[C@H](O)CC1=CC[C@@H]1[C@@H]2CC[C@]2(C)C(c3cccnc3)=CC[C@@H]12 [ABIRATERONE],0.3975
13,CN1[C@@H]2CC[C@H]1C[C@@H](OC(=O)[C@H](CO)c1ccccc1)C2 [HYOSCYAMINE],0.0469
14,COC(=O)N[C@H](C(=O)N1CCC[C@H]1c1nc(-c2ccc3c(c2)O[C@@H](c2ccccc2)n2c-3cc3cc(-c4c[nH]c([C@@H]5CCCN5C(=O)[C@@H](NC(=O)OC)C(C)C)n4)ccc32)c[nH]1)C(C)C [ELBASVIR],-0.03781
15,"CCCCCOc1ccc(-c2ccc(-c3ccc(C(=O)N[C@H]4C[C@@H](O)[C@@H](O)NC(=O)[C@@H]5[C@@H](O)[C@@H](C)CN5C(=O)[C@H]([C@@H](C)O)NC(=O)[C@H]([C@H](O)[C@@H](O)c5ccc(O)cc5)NC(=O)[C@@H]5C[C@@H](O)CN5C(=O)[C@H]([C@@H](C)O)NC4=O)cc3)cc2)cc1 [ANIDULAFUNGIN] ({pTerphenylCO(4''-OnC5H11)}-[Orn(4R-OH,5R-OH)]T[Hyp][hTyr(3S-OH,4S-OH)]T[Pro(3S-OH,4S-Me)]; lactam 1-C)",0.1907
16,CC(COc1ccccc1Cc1ccccc1)N1CCCCC1 (stereo not drawn) [BENPROPERINE],0.02777
17,CC(=O)O[C@H]1C[C@@H]2CC[C@@H]3[C@H](CC[C@@]4(C)[C@H]3C[C@H]([N+]3(C)CCCCC3)[C@@H]4OC(C)=O)[C@@]2(C)C[C@@H]1[N+]1(C)CCCCC1 [PANCURONIUM],0.09762
18,CO[C@H]1C[C@@H]2CC[C@@H](C)[C@@](O)(O2)C(=O)C(=O)N2CCCC[C@H]2C(=O)O[C@H]([C@H](C)C[C@@H]2CC[C@@H](O)[C@H](OC)C2)CC(=O)[C@H](C)/C=C(\C)[C@@H](O)[C@@H](OC)C(=O)[C@H](C)C[C@H](C)/C=C/C=C/C=C/1C [SIROLIMUS],0.6828
19,COc1ccccc1OCC(O)CO (stereo not drawn) [GUAIFENESIN],0.2008
20,CC1(C)S[C@@H]2[C@H](NC(=O)[C@H](NC(=O)N3CCN(S(C)(=O)=O)C3=O)c3ccccc3)C(=O)N2[C@H]1C(=O)O [MEZLOCILLIN],0.1621
21,N#C[C@@]1(c2ccc3c(N)ncnn23)O[C@H](CO)[C@@H](O)[C@H]1O [GS-441524],0.865
22,CC(C)COc1ccc(CNC(=O)N(Cc2ccc(F)cc2)C2CCN(C)CC2)cc1 [PIMAVANSERIN],-0.09171
23,CC[C@@H]1/C=C(\C)C[C@H](C)C[C@H](OC)[C@H]2O[C@@](O)(C(=O)C(=O)N3CCCC[C@H]3C(=O)O[C@H](/C(C)=C/[C@@H]3CC[C@H](Cl)[C@H](OC)C3)[C@H](C)[C@@H](O)CC1=O)[C@H](C)C[C@@H]2OC [PIMECROLIMUS],0.2951
24,C[C@H](C(=O)O)c1ccc(-c2ccccc2)c(F)c1 [ESFLURBIPROFEN],0.1907
25,COc1cc(N2CCC(N3CCN(C)CC3)CC2)ccc1Nc1ncc(Cl)c(Nc2ccccc2P(C)(C)=O)n1 [BRIGATINIB],0.1463
26,CC[C@]1(O)C[C@@H]2CN(CCc3c([nH]c4ccccc34)[C@@](C(=O)OC)(c3cc4c(cc3OC)N(C)[C@H]3[C@@](O)(C(=O)OC)[C@H](OC(C)=O)[C@]5(CC)C=CCN6CC[C@]43[C@@H]65)C2)C1 [VINBLASTINE],0.2235

row,SMILES,Hit score
1,Sc1ncnc2nc[nH]c12 [MERCAPTOPURINE ANHYDROUS],0.2212
2,CC/C=C\C/C=C\C/C=C\C/C=C\C/C=C\CCCC(=O)O [ICOSAPENT],0.1484
3,COc1ccccc1OC(=O)c1ccccc1OC(C)=O [GUACETISAL],0.1414
4,C[C@H]1c2cccc(O)c2C(=O)C2=C(O)[C@]3(O)C(=O)C(C(N)=O)=C(O)[C@@H](N(C)C)[C@@H]3[C@@H](O)[C@@H]21.O [DOXYCYCLINE],-0.02175
5,COc1ccc(-c2cc(=O)c3c(O)c(OC)c(O)cc3o2)cc1OC [EUPATILIN],0.2352
6,N[C@@H](CCN[C@@H](CCN1CC[C@H]1C(=O)O)C(=O)O)C(=O)O,0.1041
7,COC(=O)c1ccc2c(c1)NC(=O)/C2=C(\Nc1ccc(N(C)C(=O)CN2CCN(C)CC2)cc1)c1ccccc1 [NINTEDANIB],0.1859
8,CCCOC(C(=O)OC1CCN(C)CC1)(c1ccccc1)c1ccccc1.Cl,0.3138
9,COc1ccc(CN2CCN(C(c3ccc(F)cc3)c3ccc(F)cc3)CC2)c(OC)c1OC [LOMERIZINE],-0.04979
10,COc1ccc(NC(=O)c2ccc(C(=N)N(C)C)cc2)c(C(=O)Nc2ccc(Cl)cn2)c1 [BETRIXABAN],0.004778
11,CC[C@]1(O)C[C@H]2CN(CCc3c([nH]c4ccccc34)[C@@](C(=O)OC)(c3cc4c(cc3OC)N(C=O)[C@H]3[C@@](O)(C(=O)OC)[C@H](OC(C)=O)[C@]5(CC)C=CCN6CC[C@]43[C@@H]65)C2)C1 [VINCRISTINE],0.4904
12,CCCCc1nc(Cl)c(C(=O)O)n1Cc1ccc(-c2ccccc2-c2nn[nH]n2)cc1 [CARBOXYLIC ACID METABOLITE],0.01747
13,CCC(CC)COC(=O)[C@H](C)N[P@](=O)(OC[C@H]1O[C@@](C#N)(c2ccc3c(N)ncnn23)[C@H](O)[C@@H]1O)Oc1ccccc1,0.9631
14,N#Cc1c(N2C[C@@H]3NCCO[C@H]3C2)c(F)cc2c(=O)c(C(=O)O)cn(C3CC3)c12 [FINAFLOXACIN],0.04952
15,CO[C@H]1/C=C/O[C@@]2(C)Oc3c(C)c(O)c4c(O)c(cc(O)c4c3C2=O)NC(=O)/C(C)=C\C=C\[C@H](C)[C@H](O)[C@@H](C)[C@@H](O)[C@@H](C)[C@H](OC(C)=O)[C@@H]1C [RIFAMYCIN],0.1815
16,NC(=O)[C@@H]1CC[C@@H]2CN1C(=O)N2OS(=O)(=O)[O-].[Na+] [AVIBACTAM SODIUM],0.2969
17,Clc1ccc(C(OCCN2CCCCC2)c2ccccc2)cc1 (configuration not stated) [CLOPERASTINE],0.5618
18,Cc1ccc(NC(=O)c2ccc(CN3CCN(C)CC3)cc2)cc1Nc1nccc(-c2cccnc2)n1 [IMATINIB],0.06765
19,C=C1/C(=C\C=C2/CCC[C@]3(C)[C@@H]([C@H](C)/C=C/[C@H](C)C(C)C)CC[C@@H]23)C[C@@H](O)C[C@@H]1O [DOXERCALCIFEROL],0.4621
20,COc1cc([C@@H]2c3cc4c(cc3[C@@H](O[C@@H]3O[C@@H]5CO[C@@H](C)O[C@H]5[C@H](O)[C@H]3O)[C@H]3COC(=O)[C@H]23)OCO4)cc(OC)c1OP(=O)(O)O [ETOPOSIDE PHOSPHATE],0.05858
21,Cc1c(Cl)c(C)[n+]([O-])c(Cl)c1-c1noc(-c2cc(O)c(O)c([N+](=O)[O-])c2)n1 [OPICAPONE],-0.07412
22,Cc1ccc(/C=C2\CNC/C(=C\c3ccc(C)cc3)C2=O)cc1.Cl,0.05741
23,Cc1ccc2c(Cl)cc(Cl)c(O)c2n1 [CHLORQUINALDOL],0.2863
24,O=P(O)(O)C(Sc1ccc(Cl)cc1)P(=O)(O)O [TILUDRONIC ACID],0.04613
25,Cc1nc2ccccc2n1Cc1ccc(Cl)cc1 [CHLORMIDAZOLE],-0.04269
26,COc1ccc(C(=O)N2CCN(c3ccc4c(c3)CCC(=O)N4)CC2)cc1OC [VESNARINONE],0.09463
